# Measurements published in PubChem BioAssay (NCI).
# Compounds without any hit were thinned out: in the full panel of roughly 83,000, 20% have a hit.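 Note: values are percent growth. 100 is the growth of untreated cells, values between 100 and 0 indicate rising inhibition; between -100 and 0 indicates cell death.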 Values without a mark were called inactive. Calls of active or inactive are those of the source. The calls were made as follows: active = growth percent below 10; inactive = the rest.
# Tests used:
# Assay in all cases: NCI-60 one-dose screen, 48 h (100 = growth as untreated, 0 = no growth, -100 = all killed)
# Settings in all cases: 10 µM unless noted
# [1] = tested on: DU-145 prostate
# [2] = tested on: K-562 leukemia
# [3] = tested on: MALME-3M melanoma
# [4] = tested on: MDA-MB-231 breast
# [5] = tested on: RXF 393 renal
# [6] = tested on: SF-268 CNS
# [7] = tested on: SF-295 CNS
# [8] = tested on: SF-539 CNS
# [9] = tested on: UACC-257 melanoma
# [10] = tested on: M14 melanoma
# [11] = tested on: HCT-15 colon
# [12] = tested on: HT29 colon
# [13] = tested on: SNB-75 CNS
# [14] = tested on: SNB-19 CNS
# [15] = tested on: SK-MEL-5 melanoma
# [16] = tested on: UACC-62 melanoma
# [17] = tested on: LOX IMVI melanoma
# [18] = tested on: SK-MEL-28 melanoma
# [19] = tested on: U251 CNS
# [20] = tested on: PC-3 prostate
Structure (SMILES),growth [1],growth [2],growth [3],growth [4],growth [5],growth [6],growth [7],growth [8],growth [9],growth [10],growth [11],growth [12],growth [13],growth [14],growth [15],growth [16],growth [17],growth [18],growth [19] [%],growth [20]
c1coc(-c2c3ccc(=[N+]4CCCCC4)cc-3oc3cc(N4CCCCC4)ccc23)c1,-96.2% (active),-49.9% (active),-71.9% (active),-56.5% (active),-93.8% (active),-83.4% (active),-75.2% (active),-93.3% (active),-75.4% (active),-94.3% (active),-80.7% (active),-80.9% (active),-67.8% (active),-93.2% (active),-90.7% (active),-81.3% (active),-87.2% (active),-88.7% (active),–,–
COc1cc(C(=O)/C=C/c2c(-c3ccc(F)cc3)nc3sc(C)cn23)cc(OC)c1OC,39.2%,7.75% (active),6.76% (active),38.2%,44.2%,40.4%,32.4%,57.7%,21.4%,32.3%,35.5%,41.5%,50.1%,–,-88.8% (active),23.1%,25.1%,12.4%,32.9,–
C=CCn1c(C)nc2cc(Nc3nc(Cl)nc4ccccc34)ccc21,105%,74.8%,122%,89.9%,87.4%,89.9%,84.8%,97.4%,102%,110%,92.3%,98.8%,96.9%,–,91.4%,93.1%,104%,107%,95.5,82%
COc1cc(N2C(=O)c3nccnc3C2=O)cc(OC)c1OC,115%,98.1%,96%,93.1%,126%,111%,110%,119%,105%,91.8%,104%,99.8%,103%,–,111%,114%,106%,108%,97.5,–
COc1cc(/C=C/C(=O)c2c(C)nc3ccccc3c2C)ccc1OCCCN1CCN(C(=O)c2ccco2)CC1,91.4%,59.7%,68.3%,75.3%,74%,87.4%,78.3%,93.3%,62.4%,94.4%,76.2%,6.55% (active),-70.5% (active),–,33.5%,65.9%,81.9%,-29% (active),77.9,88.3%
CN(C)CCCn1c(=O)c2ccccc2c2ccccc21,44.1%,88.1%,100%,67%,74.7%,68.2%,83.3%,85.6%,93.8%,87.8%,64.7%,50%,85.9%,–,79.7%,82.2%,56.5%,103%,87.9,70%
N#Cc1nc2c(S(=O)(=O)c3ccc(Cl)cc3)c(N)n(Nc3cccc(Cl)c3)c2nc1C#N,16.2%,25.9%,25.3%,58.8%,46.3%,53.8%,48.9%,38.9%,47.9%,79%,91.2%,69.5%,55.9%,–,42.8%,49.2%,61.3%,26.1%,40,-56.8% (active)
NC(=O)c1ccc[n+](Cc2ccc(Cl)cc2Cl)c1,111%,92.9%,100%,103%,118%,103%,111%,105%,72%,94.5%,105%,91.3%,102%,–,97.6%,93.2%,95.8%,108%,89.6,88.9%
